Screening data deposited in PubChem by National Center for Advancing Translational Sciences (NCATS).
In the library only some 11% were active in any assay of this set; here they are far more common.
G9a block: qHTS Assay for Inhibitors of Histone Lysine Methyltransferase G9a. Histone-lysine N-methyltransferase EHMT2 (Homo sapiens), Q96KQ7. G9a H3K9 monomethylation, AlphaScreen, 2 h. Potency, µM (top dose mostly 102 µM), without a hit: top-dose activity, negative = inhibition, hits mostly inhibitors. 350,000 tested, 8.8% active. AID 504332, 2011; also: % is scaled to controls: 0 for no effect and ±100 for the full control effect; nearly all actives have a fitted effect of over 75% in size
Target sequence (Q96KQ7 913-1193 limits assumed): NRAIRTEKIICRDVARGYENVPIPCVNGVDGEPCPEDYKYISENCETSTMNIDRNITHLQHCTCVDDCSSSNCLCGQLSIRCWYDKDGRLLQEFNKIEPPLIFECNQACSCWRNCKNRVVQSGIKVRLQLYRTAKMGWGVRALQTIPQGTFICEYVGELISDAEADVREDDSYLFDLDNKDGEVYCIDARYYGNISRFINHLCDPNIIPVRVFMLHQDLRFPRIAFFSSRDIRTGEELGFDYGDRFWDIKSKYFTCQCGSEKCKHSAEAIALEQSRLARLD
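Compounds were preincubated with 20 nM G9a for 15 min, after which biotinylated H3K9 peptide (500 nM) and SAM (20 uM) started a 2 h room-temperature reaction. Monomethylated product was quantified by antibody-based AlphaScreen chemiluminescence.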
BAZ2B block: qHTS Assay for Inhibitors of BAZ2B; 360,000 tested, 4.4% active; Bromodomain adjacent to zinc finger domain protein 2B (Homo sapiens), Q9UIF8; AID 504333, 2011; Potency, µM (doses to about 114 µM), inactives show top-dose activity change, negative = inhibition, most hits filed as inhibitors; AlphaScreen BAZ2B-H3K14Ac peptide displacement; also: % is scaled to controls: 0 for no effect and ±100 for the full control effect; nearly all actives have a fitted effect of over 60% in size
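BAZ2B 50 nM plus b-H3(5-23)K14Ac 50 nM, PBS pH 7.4/0.01% Tween-20, 30 min RT; compound added (max 110 uM), 30 min RT; streptavidin donor/Ni-chelate acceptor beads 10 ug/mL final, 20 min dark; AlphaScreen read.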
JMJD2A Tudor inh: qHTS Assay for Inhibitors of JMJD2A-Tudor Domain | 390,000 tested, 4.4% active | Potency, µM (highest dose often 114 µM), for inactives: top-dose activity change, negative = inhibition, usual class: inhibitors | AlphaScreen JMJD2A-Tudor / H3K4me3 peptide binding | AID 504339, 2011; also: % is scaled to controls: 0 for no effect and ±100 for the full control effect; nearly all actives have a fitted effect of over 50% in size
L3MBTL1 block: qHTS Assay for the Inhibitors of L3MBTL1 | Lethal(3)malignant brain tumor-like protein 1 (Homo sapiens), Q9Y468 | AlphaScreen L3MBTL1–H3K9me1 peptide binding | Potency, µM (doses to about 57.1 µM), for the others: top-dose activity, negative = inhibition, actives largely listed as inhibitors | 230,000 tested, 0.66% active | AID 485360, 2010; also: % is scaled to controls: 0 for no effect and ±100 for the full control effect; nearly all actives have a fitted effect of over 60% in size
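L3MBTL1 50 nM + b-AHA-H3(1-15)K9me1 75 nM, 30 min RT; compound added, 30 min RT; streptavidin donor/Ni-chelate acceptor beads 10 ug/mL each final, 30 min RT dark; AlphaScreen read.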
HP1b binding inh: HTS for Inhibitors of HP1-beta Chromodomain Interactions with Methylated Histone Tails; Chromobox protein homolog 1 (Homo sapiens), P83916; AlphaScreen HP1-beta / biotin-H3K9me3 peptide binding; Potency, µM (series often up to 114 µM), inactives show top-dose activity change, negative = inhibition, usual class: inhibitors; 390,000 tested, 0.56% active; also: nearly all actives have a fitted effect of over 70% in size
Target sequence (P83916 whole entry, looked up): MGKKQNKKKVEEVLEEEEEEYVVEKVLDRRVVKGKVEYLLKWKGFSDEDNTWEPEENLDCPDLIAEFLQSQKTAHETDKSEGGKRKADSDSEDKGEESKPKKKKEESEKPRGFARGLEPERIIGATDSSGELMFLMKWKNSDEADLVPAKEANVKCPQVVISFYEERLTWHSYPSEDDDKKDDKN
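Compound inhibition of the preformed complex between 50 nM HP1-beta and 50 nM biotinylated H3K9me3 peptide was read by AlphaScreen. Buffer was PBS pH 7.4 with 0.01% Tween-20. Incubations ran 30 min at room temperature, with 10 ug/mL donor/acceptor beads.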
* = called active by the depositor; ? = inconclusive; . = no result given; [ ] = another dose, or the depositor's remark. Calls follow the shape of the dose curve; as a rule, active = well fitted inhibition curve with a large enough effect; inconclusive = small, poorly fitted or top-dose-only effect; inactive = no such curve, though single readings can be large or run the other way. Potency is read from the fitted curve at half-maximal effect.

SMILES | G9a block | BAZ2B block | JMJD2A Tudor inh | L3MBTL1 block | HP1b binding inh
CCNS(=O)(=O)c1ccc(NC(=S)NCc2ccco2)cc1 | 14.1µM* | -8.0% | -18.9% | -8.2% | -11.3%
COc1cccc(N2CCN(Cc3nc(N)nc(Nc4ccccc4OC)n3)CC2)c1 | -5.5%[59 µM] | 50.1µM* | -26.7%[57.1 µM] | -13.2% | 18.3%
CN(Cc1ccccc1)C(=O)Nc1ccc2c(c1)N(C)C(=O)c1ccccc1S2 | ? | -26.2% | -27.5% | . | 45.8%
CCN=c1scc(C)n1/N=C/c1ccc(O)c(O)c1O | 5.01µM* | 22.4µM* | 44.7µM* | 31.6µM* | ?
C=CCc1cc(OC)ccc1OCCN(C)Cc1ccccc1 | 12.6µM* | 50.1µM* | 25.1µM* | -14.9% | ?
OCC#CCSc1nnc(-c2ccc(Br)cc2)o1 | -10.6% | 1.5% | -5.1% | 5.5% | 17.6%
Cc1c(CNCc2ccc(OC(C)C)cc2)c(C(=O)O)c(C)n1Cc1ccc(Cl)cc1 | -0.6%[59 µM] | -29.7% | -23.2% | . | 41.1%
c1ccc2c(NCCc3c[nH]c4ccccc34)c3ccccc3nc2c1 | -11.2%[2.33 µM] | 35.5µM* | 50.1µM* | . | -7.1%
O=c1[nH]c(-c2ccc3c(c2)OCO3)nc2c1sc(=S)n2-c1ccccc1 | -30.3% | -0.4% | -6.5% | 16.1% | 30.5%
CCC(=O)Nc1ccc(S(=O)(=O)NCc2ccco2)cc1 | 44.7µM* | -22.4% | -12.3% | . | 20.2%
O=[n+]1ccn([O-])c2ccccc21 | -6.4%[12.7 µM] | . | . | . | .
Cc1ccc(S(=O)(=O)N2CCN(S(=O)(=O)c3ccc4c(c3)OCCCO4)CC2)cc1 | . | . | -26.2%[57.1 µM] | . | 12.1%[57 µM]
CN(Cc1ncc[nH]1)Cc1cn(-c2ccccc2)nc1-c1ccc2c(c1)OCO2 | ? | ? | -29.4% | -0.3% | 4.6%
CC(C)c1ccc(NC(=O)CCNS(=O)(=O)c2ccc3c(c2)oc(=O)n3C)cc1 | 4.8%[59 µM] | -4.7% | -3.6% | . | 58.0%
Cc1ccc(CN2CCC(CNC(=O)Nc3c(C)cccc3C)C2)cc1 (stereo unspecified) | -43.4%[59 µM] | -6.3% | -11.0% | . | 25.6%
CNc1ncncc1-c1ccccc1C | 20.4%[0.501 µM] | . | . | . | .
Oc1[nH]c2ccccc2c1C=Nc1ccc2c(c1)OCCO2 | -4.8% | 35.5µM* | ? | -7.0% | -6.9%
Cc1cccc(Cc2ncc(C(F)(F)F)cc2Cl)c1 | 22.9% | 2.6% | 5.4% | . | 40.0%
O=C(CSc1nc2sc3c(c2c(=O)n1-c1ccccc1)CCCC3)N/N=C/c1ccc(C(=O)O)cc1 | -10.9% | -31.1%[57.1 µM] | 79.4µM* | . | 79.4µM*
CCOC(=O)C1CCCN(C(=O)CSc2ccc(NC(C)=O)cc2)C1 (stereo unspecified) | 35.5µM* | -19.8% | 0.3% | 7.7% | 52.4%
COc1ccc2[nH]cc(CCNC(=O)c3cnn(-c4ccccc4Cl)c3C3CCN(C(=O)OC(C)(C)C)CC3)c2c1 | ? | ? | ? | . | -14.8%
Cc1cccc(N2C(=O)C(Cl)=C(Nc3c(C)n(C)n(-c4ccccc4)c3=O)C2=O)c1C | 8.91µM* | 50.1µM* | -9.2% | . | 22.1%
Cc1ccc2c(C)ccc(O)c2n1 | 3.55µM* | ? | -7.3% | . | 5.5%
C=CCOc1cccc(C2C(C(=O)c3ccco3)=C(O)C(=O)N2Cc2cccnc2)c1 (stereo unspecified) | 31.6µM* | 8.7% | -29.8% | . | 32.9%
CCOc1ccc(N(C)S(=O)(=O)c2ccc3c(c2)C(C)(C)C(=O)N3C)cc1 | 9.4%[59 µM] | 6.7% | 7.1% | . | 26.3%
SMILES | G9a block | BAZ2B block | JMJD2A Tudor inh | L3MBTL1 block | HP1b binding inh
Cc1cccc(OCC(=O)NCc2ccc3c(c2)CCN3C(=O)c2ccccc2)c1 | 5.5%[59 µM] | -17.3% | -18.3% | . | 10.4%
COc1ccccc1-c1nc(C#N)c(N2CCN(c3cccc(Cl)c3)CC2)o1 | 0.708µM* | 6.1% | ? | -12.9% | ?
CCSc1ncc(Cl)c(C(=O)Nc2nc3ccc(S(C)(=O)=O)cc3s2)n1 | 2.2%[59 µM] | 5.3% | -14.2% | . | 44.8%
CNC(=S)N/N=C/c1cn(CCOc2cccc(OC)c2)c2ccccc12 | 44.7µM* | ? | ? | -17.1% | ?
Clc1ccccc1-c1nnc2sc(C3COc4ccccc4O3)nn12 (stereo unspecified) | ? | 0.6% | -15.4% | -8.5% | -21.7%
O=C(CCC(=O)N1CCOc2ccc(Cl)cc21)NCCCN1CCN(c2ccccc2F)CC1 | 89.1µM* | ? | -18.8% | 3.1% | 21.4%
Cc1cccc(N2C(=O)c3ccc(C(=O)Nc4ccccn4)cc3C2=O)c1 | -1.1% | -14.1%[57.1 µM] | -17.2% | . | 35.0%
Cc1ccc(N=C/C(C(=O)C(F)(F)F)=C(\O)c2ccco2)cc1Cl | 44.7µM* | -0.3% | ? | 13.2% | 29.4%
O=S(=O)(c1ccc(Cl)cc1)N1CCC(N2CCCCCC2)CC1 | 2.51µM* | 79.4µM* | 2.51µM* | . | ?
CN(C)c1ccc(C(CNS(=O)(=O)c2ccc(Cl)cc2)N2CCCC2)cc1 (stereo unspecified) | ? | 31.6µM* | 50.1µM* | . | ?
COc1ccccc1CNC(=O)c1ccccc1C(=O)NC(CC(C)C)C(=O)NCc1ccccc1OC (stereo unspecified) | -5.3%[59 µM] | ? | 35.5µM* | . | 3.2%
Cc1c(P(=S)(c2ccccc2)c2ccccc2)c2ccccc2n1CCc1ccccc1 | . | . | -22.4% | . | .
Cc1c2c(nc3ccccc13)CCC(C(C)(C)C)C2 (stereo unspecified) | 50.1µM* | -8.5% | 8.6% | 27.4% | 49.7%
O=C(NCc1cccnc1)c1ccc(Cl)c(S(=O)(=O)N2CCCCCC2)c1 | -0.7% | -9.0% | 25.1µM* | 0.6% | 4.7%
OC(COc1ccc(Br)cc1)Cn1ccnc1 (stereo unspecified) | 79.4µM* | -13.9% | -16.8% | . | -9.9%
CCOc1ccccc1NC(=O)C1CCN(S(=O)(=O)c2c(C)noc2/C=C/c2ccc(C)cc2)CC1 | -2.7%[59 µM] | 2.3% | -5.8% | . | 27.2%[57 µM]
C/C=C/C=C/C(=O)N1CC[C@]23c4ccccc4N[C@H]4N(C)c5cccc6c5[C@]42CCN([C@H]6C2OC2(C)C)[C@H]13 (stereo partly specified) | ? | 50.1µM* | 50.1µM* | . | -32.4%
